# According to PubChem BioAssay (Tox21):
# Records with an inconclusive call do not appear. Where a call stands in place of a potency, no number is given. Calls of active or inactive are those of the source. The call rests on the fitted dose curve; in most records, active means well fitted inhibition curve with a large enough effect in the repeat runs; inconclusive means weak or mixed curves; inactive means no such curve, though single readings can be large or run the other way.
# Assay: qHTS assay to identify small molecule antagonists of the estrogen related receptor (ERR) signaling pathway from Tox21 library (AID 1224848); further: nearly all actives have a fitted effect of over 50% in size
# Conditions: ERR reporter cell line, luciferase antagonist mode, 18 h; series mostly up to 92.4 µM
# Source text: U.S. Tox21 Program National Center for Advancing Translational Sciences [NCATS] NIH Chemical Genomics Center [NCGC] U.S. Environmental Protection Agency [EPA] National Institutes of Environmental Health Sciences [NIEHS] National Toxicology Program [NTP] U.S. Food and Drug Administration [FDA] Tox21 Assay Overview: Estrogen related receptors (ERRs), the first orphan nuclear receptors discovered, play an important role in the control of cellular energy metabolism. ERRs are required for high-energy production in response to the environmental challenges. ERR-alpha was also identified as an adverse marker for breast cancer progression; ERR-alpha-positive tumors have a poor prognosis. To screen and to identify environmental compounds that perturb the ERR signaling pathways could provide valuable information for potential therapeutic or preventive measures in the treatment of metabolic disease. For identifying ERR antagonists, ERR cell line (provided by NTP) has been used to screen Tox21 10K library.
# Tox21 Assay Protocol Summary: The ERR cells were dispensed at 2,000 cells/5 ul/well in 1536-well white plates using a Multidrop dispenser. After the assay plates were incubated at a 37 C/5% CO2 incubator for 6 hours, 23 nL of compounds dissolved in DMSO, positive and negative controls or DMSO only was transferred to the assay plate by a pin tool. The plates were incubated at 37 C for 18 hours. 4 ul/well of One-Glo reagent was added into the assay plates using a Flying Reagent Dispenser. After 30-minute incubation at room temperature, the luminescence intensity in the plates was measured using a ViewLux plate reader.
# Potency means the concentration at half of the fitted maximal effect.
Compound,Potency,"activity, negative = inhibition"
O=C(O)[C@@H]1[C@H]2C[C@H]3c4[nH]c5ccccc5c4CCN3C[C@@H]2CC[C@@H]1O,inactive,–
Nc1ccc(C(=O)Nc2ccccc2N)cc1,inactive,–
O=C1[C@H](CC[C@H](O)c2ccc(F)cc2)[C@@H](c2ccc(O)cc2)N1c1ccc(F)cc1,26.6 µM (active),–
O=C(O)C(c1ccc(Cl)cc1)c1ccc(Cl)cc1,inactive,–
CCCCCC(CO)CCC (stereo not given),inactive,–
Nc1ccc(C(=O)N2CC3CC(CN(Cc4ccccc4)C3)C2)cc1,inactive,–
CCCCCC/C=C/C=O,inactive,–
CN1CCN(C2=Nc3ccccc3Sc3ccc(Cl)cc32)CC1,inactive,–
CC(=O)[C@@]1(O)CC[C@H]2[C@@H]3C[C@H](C)C4=CC(=O)CC[C@]4(C)[C@H]3CC[C@@]21C,23.7 µM (active),–
Cc1cccc(Oc2ccccc2)c1,26.6 µM (active),–
CC(=O)/C(C)=C/C1C(C)=CCCC1(C)C (stereo not given),inactive,–
Cc1ccc(C)o1,inactive,–
NC(N)=N/N=C/c1c(Cl)cccc1Cl,inactive,–
C=CCCCCCC,inactive,–
CN(C)CCCOc1nn(Cc2ccccc2)c2ccccc12,inactive,–
CCCCCCCCCO,inactive,–
CCOc1ccc(NC(=O)CC(C)=O)cc1,inactive,–
NC(N)=NN=C(/C=C/c1ccc([N+](=O)[O-])o1)/C=C/c1ccc([N+](=O)[O-])o1,2.66 µM (active),–
CC(=O)OC/C=C/c1ccccc1,inactive,–
CCN(CC)C(C)=O,inactive,–

Compound,Potency,"activity, negative = inhibition"
O=C(C(=O)c1ccc(Br)cc1)c1ccc(Br)cc1,–,-0.511% [at 19 µM] (inactive)
CCN(CC)CCOc1ccc2c(c1)C(=O)c1cc(OCCN(CC)CC)ccc1-2,18.8 µM (active),–
C1=Cc2ccccc2C1,inactive,–
Cc1ccc(C(=O)C(C)CN2CCCCC2)cc1 (stereo not given),inactive,–
CC(=O)N(CC(=O)N(C)C)c1ccccc1,inactive,–
CCCc1ccccc1,inactive,–
CC(=O)N(O)CCCCCNC(=O)CCC(=O)N(O)CCCCCNC(=O)CCC(=O)N(O)CCCCCN,26.6 µM (active),–
C=CC(=O)OCCOC(=O)CCC(=O)O,inactive,–
C=CC[N+]1([C@H]2C[C@H]3[C@@H]4CC[C@H]5C[C@H](OC(C)=O)[C@@H](N6CCCCC6)C[C@]5(C)[C@H]4CC[C@]3(C)[C@H]2OC(=O)CC)CCCCC1,inactive,–
CN1CCC(=C2c3ccccc3C=Cc3ccccc32)CC1,inactive,–
Cc1ccccc1N=Nc1ccc(N=Nc2c(O)ccc3ccccc23)c(C)c1,inactive,–
O=C(O)COC(=O)Cc1ccccc1Nc1c(Cl)cccc1Cl,inactive,–
NC[C@H]1O[C@H](O[C@H]2[C@H](O)[C@@H](O[C@H]3O[C@H](CO)[C@@H](O)[C@H](N)[C@H]3O)[C@H](N)C[C@@H]2N)[C@H](O)[C@@H](O)[C@@H]1O,–,17.9% [at 8.39 µM] (inactive)
CCCC[C@H]1CN(CC2CCOCC2)C(=O)OC12CCN(C1(C)CCN(C(=O)c3c(C)ncnc3C)CC1)CC2,inactive,–
Cc1cc(NC(=O)C(=O)O)cc(C)c1Oc1ccc(O)c2c1CCC2,inactive,–
Oc1ccc(C(O)CNCCCCCCNCC(O)c2ccc(O)c(O)c2)cc1O (stereo not given),inactive,–
NC(=S)N/N=C/c1cccnc1,inactive,–
CCOc1nc2cccc(C(=O)O)c2n1Cc1ccc(-c2ccccc2-c2nn[nH]n2)cc1,inactive,–
COc1ccc([C@@H]2Sc3ccccc3N(CCN(C)C)C(=O)[C@@H]2OC(C)=O)cc1,16.8 µM (active),–
COC(=O)C(C)=O,inactive,–
